Assay results reported in the supplement of paper PMC10127200.
Structures can show the parent of a compound that is named as a salt.

system: 786-O; assay: Euclidean distance of Cell Painting phenotypic profile (signed KS, 77 features) to DMSO centroid (dimensionless distance); higher = stronger phenotypic change vs DMSO (phenoactivity); conditions: 48 h; 5 or 10 uM (library dependent)
Procedure, shortened: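 Phenoactivity is defined as the Euclidean distance from a compound profile to the median vehicle profile. Each profile comprised 77 Harmony features, scored as signed Kolmogorov-Smirnov statistics versus same-plate vehicle wells, then plate-position corrected, correlation-weighted and replicate-averaged at the top dose. Five cancer lines and one healthy fibroblast line were exposed to library compounds for 48 h at 10 or 5 uM (0.1% DMSO final).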

SMILES	Euclidean distance
O=[N+]([O-])c1ncc[nH]1 [Azomycin]	1.03
COCC1(CO)C(=O)C2CCN1CC2 (stereo not given)	3.17
CN1c2ccccc2C(NCCCCCCC(=O)O)c2ccc(Cl)cc2S1(=O)=O (stereo not given) [Tianeptine sodium]	1.2
CN1C[C@H](C(=O)N[C@]2(C)O[C@@]3(O)[C@@H]4CCCN4C(=O)[C@H](Cc4ccccc4)N3C2=O)C[C@@H]2c3cccc4[nH]cc(c34)C[C@H]21 [Dihydroergotamine Mesylate]	1.1
NCCc1c[nH]c2ccc(O)cc12 [Serotonin HCl]	1.02
CCC(=O)O[C@H]1CC[C@H]2[C@@H]3CC[C@H]4CC(=O)[C@H](C)C[C@]4(C)[C@H]3CC[C@]12C [Drostanolone Propionate]	0.791
CC(=O)NC1CCSC1=O (stereo not given) [Citiolone]	1.19
CN1CCC(C(=O)c2cccc(NC(=O)c3c(F)cc(F)cc3F)n2)CC1 [Lasmiditan succinate]	1.46
C[N+]1(C)[C@@H]2C[C@@H](OC(=O)[C@H](CO)c3ccccc3)C[C@H]1[C@@H]1O[C@@H]12 [Methscopolamine]	0.909
CC(=O)[C@H]1CC[C@H]2[C@@H]3CC[C@H]4C[C@H](O)CC[C@]4(C)[C@H]3CC[C@]12C [Allopregnanolone]	0.735
NC(=O)CN1CCCC1=O [Piracetam]	1.42
O=[N+]([O-])O[C@@H]1CO[C@H]2[C@@H]1OC[C@@H]2O [Isosorbide Mononitrate]	1.15
C=C1[C@@H](C)[C@H]2[C@H](Cc3ccccc3)NC(=O)[C@]23[C@H](OC(C)=O)/C=C/[C@@](C)(O)C(=O)[C@@H](C)C/C=C/[C@H]3[C@@H]1O [Cytochalasin D]	4.23
C=C(C)[C@H]1Cc2c(ccc3c2O[C@@H]2COc4cc(OC)c(OC)cc4[C@@H]2C3=O)O1 [Rotenone (Barbasco)]	2.48
Cc1cccc(C)c1NC1=NCCCS1 [Xylazine]	1.17
CC(=O)Nc1ccc(OC[C@](C)(O)C(=O)Nc2ccc([N+](=O)[O-])c(C(F)(F)F)c2)cc1 [Andarine]	1.46
CC1(C)S[C@@H]2[C@H](N)C(=O)N2[C@H]1C(=O)O [6-Aminopenicillanic acid]	1.51
Cc1ccc(/N=C/N(C)/C=N/c2ccc(C)cc2C)c(C)c1 [Amitraz]	0.966
COC1=C[C@@H]2[C@@H]3Cc4ccc(OC)c(O)c4[C@]2(CCN3C)CC1=O [Sinomenine hydrochloride]	0.472
CC(C)(C)c1cc(C=C(C#N)C#N)cc(Br)c1O	1.41
